Measured values as given in the supplement of paper PMC10849652.
About 8,800 targets were measured; listed, in parts, are those with a hit and a random draw of the rest. About 0.5% of all pairs of compound and target were hits. Unmarked numbers belong to inactive results.

How the values were obtained:
Test in all cases: log2 fold change, soluble protein after heating vs DMSO (PISA); higher = thermal stabilisation; K562 lysate, 10 uM; active = over 0.2 and 3.5 SD of the protein, either way, in both replicates (recomputed)
lapatinib = compound: CS(=O)(=O)CCNCc1ccc(-c2ccc3ncnc(Nc4ccc(OCc5cccc(F)c5)c(Cl)c4)c3c2)o1 [lapatinib]
Method in brief: (§1)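 The values are log-two fold changes in thermal stability compared with solvent controls and come from duplicates. They were obtained by TMTpro 16plex LC-MS/MS, with channel sums equalised, on the supernatant after 21,000xg for 90 min. That supernatant came from crude K562 extract at 1 mg/mL protein treated with 10 μM compound for 30 min, heated for 3 min across 48°C-58°C, pooled and brought to 0.5% NP-40 at 4°C.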

pictilisib = compound: CS(=O)(=O)N1CCN(Cc2cc3nc(-c4cccc5[nH]ncc45)nc(N4CCOCC4)c3s2)CC1 [pictilisib]
Method in brief: as §1

crizotinib = compound: C[C@@H](Oc1cc(-c2cnn(C3CCNCC3)c2)cnc1N)c1c(Cl)ccc(F)c1Cl [crizotinib]
Method in brief: as §1

[1] = compound: C[C@H](C1=CC=C(C=C1)C(=O)NC2=C3C=CNC3=NC=C2)N
Method in brief: as §1

duvelisib = compound: C[C@H](Nc1ncnc2nc[nH]c12)c1cc2cccc(Cl)c2c(=O)n1-c1ccccc1 [duvelisib]
Method in brief: as §1

gandotinib = compound: Cc1cc(Nc2cc(CN3CCOCC3)c3nc(C)c(Cc4ccc(Cl)cc4F)n3n2)n[nH]1 [gandotinib]
Method in brief: as §1

tozasertib = compound: Cc1cc(Nc2cc(N3CCN(C)CC3)nc(Sc3ccc(NC(=O)C4CC4)cc3)n2)n[nH]1 [tozasertib]
Method in brief: as §1

doramapimod = compound: Cc1ccc(-n2nc(C(C)(C)C)cc2NC(=O)Nc2ccc(OCCN3CCOCC3)c3ccccc23)cc1 [doramapimod]
Method in brief: as §1

bafetinib = compound: Cc1ccc(NC(=O)c2ccc(CN3CC[C@H](N(C)C)C3)c(C(F)(F)F)c2)cc1Nc1nccc(-c2cncnc2)n1 [bafetinib]
Method in brief: as §1

[2] = compound: Cc1cccc(CC(=O)N2CCc3c2ccc(-c2cn(C)c4ncnc(N)c24)c3F)n1
Method in brief: as §1

Chain of UniProt O94761 (O94761 whole entry, looked up): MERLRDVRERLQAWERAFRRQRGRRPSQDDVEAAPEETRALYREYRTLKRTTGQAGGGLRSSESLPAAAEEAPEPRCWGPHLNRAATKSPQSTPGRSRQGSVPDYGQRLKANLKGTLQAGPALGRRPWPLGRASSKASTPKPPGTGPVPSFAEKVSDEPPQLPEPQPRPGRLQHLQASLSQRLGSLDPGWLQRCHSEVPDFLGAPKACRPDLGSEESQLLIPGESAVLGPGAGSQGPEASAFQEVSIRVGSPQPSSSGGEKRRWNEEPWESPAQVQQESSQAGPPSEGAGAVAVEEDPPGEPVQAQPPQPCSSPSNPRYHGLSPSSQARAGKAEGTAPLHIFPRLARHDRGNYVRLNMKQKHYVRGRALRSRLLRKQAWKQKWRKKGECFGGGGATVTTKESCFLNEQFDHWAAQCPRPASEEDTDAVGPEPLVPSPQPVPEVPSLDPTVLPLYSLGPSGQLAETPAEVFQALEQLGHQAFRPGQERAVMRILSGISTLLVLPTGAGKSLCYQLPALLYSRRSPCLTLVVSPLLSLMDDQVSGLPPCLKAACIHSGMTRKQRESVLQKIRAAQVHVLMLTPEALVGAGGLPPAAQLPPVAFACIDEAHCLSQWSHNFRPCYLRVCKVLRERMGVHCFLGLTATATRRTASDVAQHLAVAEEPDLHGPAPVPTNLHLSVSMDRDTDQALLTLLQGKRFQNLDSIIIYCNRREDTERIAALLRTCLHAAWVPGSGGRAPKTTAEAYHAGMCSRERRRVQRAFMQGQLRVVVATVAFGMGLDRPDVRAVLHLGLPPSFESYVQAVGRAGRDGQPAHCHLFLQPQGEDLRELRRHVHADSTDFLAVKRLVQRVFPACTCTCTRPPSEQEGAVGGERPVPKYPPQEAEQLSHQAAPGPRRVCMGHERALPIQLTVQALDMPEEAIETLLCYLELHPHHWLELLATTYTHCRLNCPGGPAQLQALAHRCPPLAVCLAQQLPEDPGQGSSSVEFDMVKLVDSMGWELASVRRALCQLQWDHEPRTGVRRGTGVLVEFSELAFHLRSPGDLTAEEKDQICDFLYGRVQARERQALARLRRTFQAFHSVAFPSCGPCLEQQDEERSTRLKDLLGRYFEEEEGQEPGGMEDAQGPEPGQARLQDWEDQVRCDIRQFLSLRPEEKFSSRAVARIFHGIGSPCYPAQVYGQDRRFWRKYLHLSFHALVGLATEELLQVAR
Chain of UniProt Q86U06 (Q86U06 whole entry, looked up): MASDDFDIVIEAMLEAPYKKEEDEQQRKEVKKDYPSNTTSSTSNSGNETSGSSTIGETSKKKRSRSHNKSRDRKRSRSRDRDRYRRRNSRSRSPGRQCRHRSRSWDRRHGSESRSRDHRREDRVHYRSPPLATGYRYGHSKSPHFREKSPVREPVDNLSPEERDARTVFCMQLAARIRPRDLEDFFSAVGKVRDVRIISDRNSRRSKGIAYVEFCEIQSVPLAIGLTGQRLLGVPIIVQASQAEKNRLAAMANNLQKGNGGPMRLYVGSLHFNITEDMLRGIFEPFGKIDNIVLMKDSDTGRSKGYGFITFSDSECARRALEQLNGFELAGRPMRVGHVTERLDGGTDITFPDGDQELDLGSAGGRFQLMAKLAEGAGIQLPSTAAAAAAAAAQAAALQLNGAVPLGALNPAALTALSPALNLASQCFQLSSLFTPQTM
Chain of UniProt P51812 (P51812 whole entry, looked up): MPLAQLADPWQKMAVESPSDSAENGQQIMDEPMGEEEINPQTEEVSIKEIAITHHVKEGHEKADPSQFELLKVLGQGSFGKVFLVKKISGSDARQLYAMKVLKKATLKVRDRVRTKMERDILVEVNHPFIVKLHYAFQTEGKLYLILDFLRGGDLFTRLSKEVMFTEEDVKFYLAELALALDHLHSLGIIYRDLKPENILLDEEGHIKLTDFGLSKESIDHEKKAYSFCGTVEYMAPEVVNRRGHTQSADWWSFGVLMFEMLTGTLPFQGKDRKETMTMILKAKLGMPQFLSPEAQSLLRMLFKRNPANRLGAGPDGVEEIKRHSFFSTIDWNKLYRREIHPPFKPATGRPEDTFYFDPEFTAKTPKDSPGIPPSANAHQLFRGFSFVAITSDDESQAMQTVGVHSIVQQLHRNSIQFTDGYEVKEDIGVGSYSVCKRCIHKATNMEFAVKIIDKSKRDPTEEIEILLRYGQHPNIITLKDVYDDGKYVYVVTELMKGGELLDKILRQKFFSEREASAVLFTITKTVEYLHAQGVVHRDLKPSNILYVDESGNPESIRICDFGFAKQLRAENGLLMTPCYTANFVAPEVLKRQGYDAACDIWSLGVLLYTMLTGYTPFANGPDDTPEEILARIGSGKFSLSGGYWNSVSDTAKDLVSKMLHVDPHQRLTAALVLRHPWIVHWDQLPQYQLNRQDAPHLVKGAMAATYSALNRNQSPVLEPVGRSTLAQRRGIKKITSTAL
Chain of UniProt Q9H974 (Q9H974 whole entry, looked up): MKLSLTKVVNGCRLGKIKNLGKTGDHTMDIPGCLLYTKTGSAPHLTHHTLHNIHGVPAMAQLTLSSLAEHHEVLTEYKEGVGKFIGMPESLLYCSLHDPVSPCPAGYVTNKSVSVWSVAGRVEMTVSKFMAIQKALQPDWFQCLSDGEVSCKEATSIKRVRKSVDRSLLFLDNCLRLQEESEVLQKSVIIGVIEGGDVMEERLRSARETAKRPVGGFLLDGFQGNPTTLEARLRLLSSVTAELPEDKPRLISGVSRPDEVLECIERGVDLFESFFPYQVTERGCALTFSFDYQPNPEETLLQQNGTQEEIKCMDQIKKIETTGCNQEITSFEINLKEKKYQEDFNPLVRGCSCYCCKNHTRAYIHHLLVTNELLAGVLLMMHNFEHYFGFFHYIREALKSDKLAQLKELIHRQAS
Chain of UniProt Q8TC12 (Q8TC12 whole entry, looked up): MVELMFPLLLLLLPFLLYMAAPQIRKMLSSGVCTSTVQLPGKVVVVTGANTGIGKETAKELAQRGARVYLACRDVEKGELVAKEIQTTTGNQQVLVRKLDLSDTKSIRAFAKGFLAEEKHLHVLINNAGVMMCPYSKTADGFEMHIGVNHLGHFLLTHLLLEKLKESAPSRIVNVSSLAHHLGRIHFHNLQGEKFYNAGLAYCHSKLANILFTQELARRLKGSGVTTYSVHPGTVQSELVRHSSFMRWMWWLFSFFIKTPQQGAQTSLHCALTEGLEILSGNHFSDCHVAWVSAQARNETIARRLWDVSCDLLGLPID
Chain of UniProt P38159 (P38159 whole entry, looked up): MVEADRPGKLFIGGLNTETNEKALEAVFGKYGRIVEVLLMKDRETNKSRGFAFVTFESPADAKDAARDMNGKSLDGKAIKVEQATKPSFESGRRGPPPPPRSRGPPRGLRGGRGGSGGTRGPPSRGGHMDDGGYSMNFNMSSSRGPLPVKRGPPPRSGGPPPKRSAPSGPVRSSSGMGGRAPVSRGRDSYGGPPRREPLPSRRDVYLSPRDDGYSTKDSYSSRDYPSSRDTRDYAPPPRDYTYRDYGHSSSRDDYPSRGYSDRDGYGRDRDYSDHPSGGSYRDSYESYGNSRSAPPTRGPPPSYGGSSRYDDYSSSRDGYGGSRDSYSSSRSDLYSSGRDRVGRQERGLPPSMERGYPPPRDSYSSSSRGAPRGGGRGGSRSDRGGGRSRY
Chain of UniProt Q9UPW6 (Q9UPW6 whole entry, looked up): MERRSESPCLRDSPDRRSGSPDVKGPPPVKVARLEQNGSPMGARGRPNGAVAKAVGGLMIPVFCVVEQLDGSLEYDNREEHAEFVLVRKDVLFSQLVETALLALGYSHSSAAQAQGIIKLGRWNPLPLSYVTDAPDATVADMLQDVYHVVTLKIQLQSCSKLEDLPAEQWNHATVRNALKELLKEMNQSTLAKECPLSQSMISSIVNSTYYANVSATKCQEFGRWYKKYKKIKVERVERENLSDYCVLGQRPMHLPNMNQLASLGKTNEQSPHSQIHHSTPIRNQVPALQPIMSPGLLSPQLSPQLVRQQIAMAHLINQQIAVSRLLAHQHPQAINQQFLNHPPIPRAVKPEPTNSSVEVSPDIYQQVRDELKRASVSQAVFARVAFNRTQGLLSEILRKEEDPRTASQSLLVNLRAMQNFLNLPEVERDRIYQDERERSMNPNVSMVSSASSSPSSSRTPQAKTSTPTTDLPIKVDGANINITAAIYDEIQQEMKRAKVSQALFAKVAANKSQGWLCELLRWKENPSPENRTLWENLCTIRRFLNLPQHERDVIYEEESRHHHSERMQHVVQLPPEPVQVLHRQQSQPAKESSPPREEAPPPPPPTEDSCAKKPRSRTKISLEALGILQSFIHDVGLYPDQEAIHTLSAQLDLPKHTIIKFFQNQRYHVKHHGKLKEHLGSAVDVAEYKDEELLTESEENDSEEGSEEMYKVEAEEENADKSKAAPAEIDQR
Chain of UniProt Q96LT9 (Q96LT9 whole entry, looked up): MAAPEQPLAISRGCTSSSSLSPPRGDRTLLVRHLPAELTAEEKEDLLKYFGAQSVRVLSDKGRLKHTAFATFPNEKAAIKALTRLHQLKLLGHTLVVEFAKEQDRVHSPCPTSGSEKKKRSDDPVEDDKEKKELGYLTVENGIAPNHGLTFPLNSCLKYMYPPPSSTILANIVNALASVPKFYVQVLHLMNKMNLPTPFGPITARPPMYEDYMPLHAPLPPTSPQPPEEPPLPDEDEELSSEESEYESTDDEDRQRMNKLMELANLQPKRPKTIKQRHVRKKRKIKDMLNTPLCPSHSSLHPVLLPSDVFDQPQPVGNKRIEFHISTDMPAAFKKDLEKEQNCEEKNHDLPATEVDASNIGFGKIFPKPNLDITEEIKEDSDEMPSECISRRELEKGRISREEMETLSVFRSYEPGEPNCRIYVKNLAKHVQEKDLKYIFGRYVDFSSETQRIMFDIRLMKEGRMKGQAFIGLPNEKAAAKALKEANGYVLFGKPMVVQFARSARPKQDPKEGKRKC
Chain of UniProt Q9Y6D0 (Q9Y6D0 whole entry, looked up): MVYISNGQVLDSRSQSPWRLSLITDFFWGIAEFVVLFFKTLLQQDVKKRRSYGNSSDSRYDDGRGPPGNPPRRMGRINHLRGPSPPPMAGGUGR
Chain of UniProt Q9BUV8 (Q9BUV8 whole entry, looked up): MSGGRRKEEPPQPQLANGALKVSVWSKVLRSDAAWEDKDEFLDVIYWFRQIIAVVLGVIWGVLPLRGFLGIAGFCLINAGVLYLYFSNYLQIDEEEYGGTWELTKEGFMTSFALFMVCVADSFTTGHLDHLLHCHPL

| Target | log2 fold change (lapatinib) | log2 fold change (pictilisib) | log2 fold change (crizotinib) | log2 fold change [1] | log2 fold change (duvelisib) | log2 fold change (gandotinib) | log2 fold change (tozasertib) | log2 fold change (doramapimod) | log2 fold change (bafetinib) | log2 fold change [2] |
| --- | --- | --- | --- | --- | --- | --- | --- | --- | --- | --- |
| RAB21 (UniProt Q9UL25) | -0.028 | -0.053 | -0.001 | 0.208 | -0.087 | -0.112 | -0.013 | -0.055 | -0.059 | -0.09 |
| RBMX (UniProt P38159) | 0.002 | 0.012 | 0.022 | 0.011 | 0.033 | -0.003 | 0.013 | 0.008 | 0.068 | 0.022 |
| RNF40 (UniProt O75150) | -0.019 | -0.005 | -0.01 | -0.011 | -0.001 | -0.048 | -0.002 | 0.002 | 0.01 | 0.03 |
| RPS6KA3 (UniProt P51812) | -0.089 | 0.223 | -0.012 | -0.037 | -0.016 | 0.156 | 0.363 | -0.057 | -0.077 | -0.083 |
| RBM23 isoform 2 (UniProt Q86U06) | 0.056 | -0.053 | -0.076 | 0.044 | -0.008 | 0.272 | 0.053 | 0.489 (active) | -0.114 | 0.083 |
| QTRT2 isoform 4 (UniProt Q9H974) | -0.016 | -0.037 | -0.018 | -0.297 (active) | -0.008 | 0.185 | 0.003 | -0.029 | -0.089 | 0.256 (active) |
| SCAF1 (UniProt Q9H7N4) | -0.06 | -0.107 | -0.011 | 0.017 | -0.337 | -0.074 | -0.023 | 0.052 | -0.27 | -0.096 |
| RAE1 (UniProt P78406) | 0.055 | 0.003 | 0.05 | -0.158 | -0.063 | 0.031 | -0.071 | -0.032 | 0.235 | 0.111 |
| SERINC3 (UniProt Q13530) | -0.052 | -0.028 | -0.07 | -0.38 (active) | -0.001 | 0.16 | -0.012 | 0.03 | -0.014 | 0.075 |
| SAR1B (UniProt Q9Y6B6) | 0.122 | 0.036 | -0.056 | -0.031 | 0.004 | 0.44 (active) | -0.005 | 0.578 (active) | -0.079 | 0.08 |
| RAB8B (UniProt Q92930) | 0.065 | -0.018 | 0.034 | 0.037 | 0.098 | -0.289 (active) | 0.003 | -0.013 | 0.088 | -0.079 |
| RBM5 (UniProt P52756) | 0.029 | -0.013 | 0.005 | -0.268 | -0.058 | -0.015 | 0 | 0.058 | -0.051 | 0.089 |
| RNASEH1 (UniProt O60930) | – | – | – | -0.014 | – | -0.174 | – | – | – | 0.274 |
| RUFY2 isoform 1 (UniProt Q8WXA3) | – | -0.533 (active) | -0.015 | 0.116 | – | 0.072 | 0.131 | -0.136 | 0.177 | -0.099 |
| SATB2 (UniProt Q9UPW6) | -0.009 | – | 0.009 | 0.042 | 0.03 | -0.039 | -0.008 | 0.002 | – | -0.008 |
| RAB5IF isoform 5 (UniProt Q9BUV8) | -0.043 | -0.122 | – | 0.753 (active) | -0.071 | -0.234 | 0 | – | 0.221 | -0.357 |
| SEMA4G isoform 2 (UniProt Q9NTN9) | – | – | -0.084 | 0.036 | -0.294 | 0.019 | 0.082 | -0.053 | – | -0.024 |

| Target | log2 fold change (lapatinib) | log2 fold change (pictilisib) | log2 fold change (crizotinib) | log2 fold change [1] | log2 fold change (duvelisib) | log2 fold change (gandotinib) | log2 fold change (tozasertib) | log2 fold change (doramapimod) | log2 fold change (bafetinib) | log2 fold change [2] |
| --- | --- | --- | --- | --- | --- | --- | --- | --- | --- | --- |
| RBM4 isoform 3 (UniProt Q9BWF3) | – | – | 0.114 | – | – | – | – | 0.016 | – | – |
| RDH11 (UniProt Q8TC12) | -0.035 | – | -0.034 | -0.11 | -0.011 | 0.298 (active) | 0.009 | 0.041 | – | 0.328 (active) |
| SEC16A isoform 3 (UniProt O15027) | – | – | – | – | 0.024 | – | – | – | – | – |
| RXRA (UniProt P19793) | -0.045 | – | -0.062 | -0.041 | 0 | -0.047 | – | 0.019 | – | 0.126 |
| SELENOK (UniProt Q9Y6D0) | -0.065 | -0.048 | – | -0.543 (active) | 0.082 | 0.52 (active) | – | – | -0.027 | 0.542 (active) |
| RAD17 (UniProt O75943) | – | -0.019 | -0.01 | 0.021 | -0.027 | -0.194 | 0.005 | -0.015 | 0 | -0.055 |
| RBBP7 (UniProt Q16576) | 0.001 | 0.007 | 0.026 | – | 0.02 | – | 0.073 | -0.036 | -0.072 | – |
| RHOU (UniProt Q7L0Q8) | -0.05 | – | -0.002 | -0.323 (active) | 0.024 | -0.031 | 0.113 | 0.038 | – | 0.056 |
| RMI2 (UniProt Q96E14) | – | – | 0.005 | – | 0.013 | – | -0.068 | -0.012 | – | – |
| RNF24 isoform 2 (UniProt Q9Y225) | – | -0.089 | -0.074 | -0.173 | – | 0.117 | – | -0.093 | -0.477 | 0.028 |
| ROCK1 (UniProt Q13464) | -0.003 | -0.021 | 0.011 | – | 0.006 | -0.04 | 0.027 | -0.025 | -0.016 | 0.031 |
| RNPC3 (UniProt Q96LT9) | -0.018 | – | -0.043 | 0.036 | 0.072 | 0.016 | – | -0.115 | – | -0.115 |
| RNF2 (UniProt Q99496) | – | – | 0.087 | 0.484 (active) | 0.031 | -0.299 | 0.021 | -0.032 | – | -0.442 (active) |
| RALGAPB isoform 3 (UniProt Q86X10) | – | -0.018 | – | -0.04 | -0.396 | -0.33 | 0.027 | – | -0.255 | -0.026 |
| SERAC1 (UniProt Q96JX3) | – | -0.018 | – | -0.074 | 0.145 | 0.052 | -0.089 | – | -0.276 | 0.127 |
| RLIM (UniProt Q9NVW2) | – | -0.053 | -0.323 | – | – | – | – | -0.044 | -0.193 | – |
| RECQL4 (UniProt O94761) | – | -0.032 | -0.079 | -0.039 | 0.061 | -0.472 (active) | -0.014 | 0.029 | -0.099 | 0.146 |
